A selection: hits, their analogues and other compounds. The true share with any hit is near 3.2%.
rRNA inh HTS = selective bacterial rRNA inhibition in E. coli | E. coli WT GFP vs humanized-ribosome RFP mutants, fluorescence, 24 h; active compounds read low; DMSO median 0, no signal -100 | GFP signal change (wild-type ribosome), % (no concentration beside the values) | 350,000 tested, 1.6% active | AID 720706;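 active means significant combined selectivity score with lowered wild-type GFP, culture density cut under 30%, mutant RFP and density less affected; inactive means any of these conditions unmet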
DENV2 CPE rescue = inhibitors of DENV2 cytopathic effect | DENV2-infected cells, cytopathic effect rescue, plate reader | CPE inhibition, % at 9.99 µM | 350,000 tested, 1.7% active; in the data active means CPE inhibition above about 20%, passing the limit was not always enough; inconclusive means no clear call, values can overlap the other calls; tested in BHK-21 cells
GSIS activator = GLuc luminescence reporter in INS-1E cells, primary screen for activators of glucose-dependent secretion of insulin; INS-1E GLuc reporter insulin secretion, 2-3 h; activation, % at 16.6 µM; 370,000 tested, 0.61% active; AID 743287;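 active means lowest replicate activation of at least 40%, so every replicate reaches that level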
ERAP1 inh = ERAP1 (human) enzyme inhibition; inhibition, % at 10.7 µM; recombinant ERAP1, Leu-AMC fluorescence, 60 min; Q9NZ08; 340,000 tested, 0.15% active;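 active means mean replicate inhibition of at least 30%, or all replicates individually reaching that 30% level; inactive means mean below 30% and not every replicate reaching it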
Target sequence (Q9NZ08 whole entry, looked up): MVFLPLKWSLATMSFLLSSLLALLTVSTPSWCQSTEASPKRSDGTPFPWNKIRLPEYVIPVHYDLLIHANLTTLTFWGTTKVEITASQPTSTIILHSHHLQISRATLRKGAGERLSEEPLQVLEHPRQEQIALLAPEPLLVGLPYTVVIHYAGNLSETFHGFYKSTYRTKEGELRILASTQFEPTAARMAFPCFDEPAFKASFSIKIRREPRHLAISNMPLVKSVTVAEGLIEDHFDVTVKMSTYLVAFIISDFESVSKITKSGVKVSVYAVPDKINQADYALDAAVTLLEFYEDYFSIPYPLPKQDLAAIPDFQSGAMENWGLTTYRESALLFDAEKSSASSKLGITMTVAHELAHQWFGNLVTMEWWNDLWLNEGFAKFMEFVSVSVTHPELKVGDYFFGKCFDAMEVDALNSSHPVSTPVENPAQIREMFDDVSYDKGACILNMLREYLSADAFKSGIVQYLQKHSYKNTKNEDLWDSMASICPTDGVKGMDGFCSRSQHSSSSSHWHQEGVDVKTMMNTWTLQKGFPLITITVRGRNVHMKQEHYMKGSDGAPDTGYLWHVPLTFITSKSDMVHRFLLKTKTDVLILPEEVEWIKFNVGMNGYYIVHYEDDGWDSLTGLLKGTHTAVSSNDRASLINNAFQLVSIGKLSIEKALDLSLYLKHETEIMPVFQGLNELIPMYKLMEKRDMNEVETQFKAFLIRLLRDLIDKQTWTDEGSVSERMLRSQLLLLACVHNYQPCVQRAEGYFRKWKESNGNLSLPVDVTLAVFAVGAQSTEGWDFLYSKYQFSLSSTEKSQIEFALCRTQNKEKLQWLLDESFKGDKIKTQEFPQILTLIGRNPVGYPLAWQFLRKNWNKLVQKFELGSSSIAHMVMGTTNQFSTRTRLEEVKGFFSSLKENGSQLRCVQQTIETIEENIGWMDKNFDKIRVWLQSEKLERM
PGC1a acetyl inh = PGC1a acetylation modulation, inhibitor mode. U2OS PGC1a acetylation, AlphaScreen anti-acetyl-lysine; with virally co-expressed GCN5 acetyltransferase. inhibition, % at 15.6 µM. 350,000 tested, 0.17% active;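 active means every replicate shows inhibition of at least 40%; inconclusive means mean inhibition at least 40% but some replicate below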
CaV13 ICDI inh = Primary screen for inhibitors of IQ motif and Ca2+-dependent inactivation inhibitor domain binding in CACNA1D, Förster resonance energy transfer in living cells, …; 340,000 tested, 0.098% active; AID 743397; HEK cells, CFP/YFP FRET ICDI-IQ, plate reader, 10 min; percent FRET-ratio fall versus neutral wells; inhibition, % at 12.3 µM;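 active means mean replicate inhibition of at least 30% and at least 1% of replicates passing that level; inconclusive means only one of the two criteria is met; inactive means neither criterion is met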
Of the large screens only hits and unclear results are named; the others gave an inactive call.

O=C(C[C@H]1CC[C@H]2[C@@H](COC[C@H](O)CN2Cc2ccc(Cl)cc2)O1)NCc1cccc(F)c1	none (no result: ERAP1 inh, CaV13 ICDI inh)
Cc1cc(C)nc(N/N=C/c2cc(Br)ccc2O)n1	rRNA inh HTS -37.4
CC(=O)N1C2CN(CC(F)(F)F)CC1C2c1ccc(Br)cc1 (stereo not drawn)	none (no result: DENV2 CPE rescue, ERAP1 inh, PGC1a acetyl inh, CaV13 ICDI inh)
CNC(=O)CSCc1c(Cl)cccc1Cl	none (no result: rRNA inh HTS, DENV2 CPE rescue, ERAP1 inh)
COc1cc(/C=C(\NC(C)=O)C(=O)Nc2ccccc2C)ccc1OC(C)=O	DENV2 CPE rescue 21 (no result: PGC1a acetyl inh)
C[C@H]1CCCCO[C@H](CN(C)C(=O)Nc2ccc(F)cc2)[C@@H](C)CN([C@@H](C)CO)C(=O)c2cc(NS(=O)(=O)c3ccccc3)ccc2O1	DENV2 CPE rescue 53.1 (no result: CaV13 ICDI inh)
O=C(NCCc1ccccc1)c1ccc2c(c1)S(=O)(=O)c1ccccc1C2=O	rRNA inh HTS -23
COCCNC(=S)N1CCN(c2nc3ccccc3s2)CC1	rRNA inh HTS -26 (no result: PGC1a acetyl inh)
Nc1[nH]c(C(=O)c2ccc(Br)cc2)c(-c2ccccc2Br)c1C(=O)NCCc1c[nH]c2ccccc12	none (no result: PGC1a acetyl inh)
COc1cccc(-c2cnc3c(c2)C(=O)N([C@@H](C)CO)C[C@H](C)[C@@H](CN(C)C(C)=O)O3)c1	none (no result: CaV13 ICDI inh)
CO[C@H]1CN(C)C(=O)c2ccc(NC(=O)c3cccc(F)c3)cc2OC[C@H](C)N(C(C)=O)C[C@H]1C	none (no result: CaV13 ICDI inh)
C[C@H]1CN([C@@H](C)CO)C(=O)c2cc(NC(=O)CCC(F)(F)F)ccc2O[C@H]1CN(C)Cc1ccc2c(c1)OCO2	none (no result: CaV13 ICDI inh)
COC(=O)C[C@H]1c2cc(F)ccc2S(=O)(=O)N1Cc1ccccc1OC	none (no result: PGC1a acetyl inh)
O=C(N/N=C/c1cc(Cl)cc(Cl)c1O)c1ccncc1	rRNA inh HTS -19
COCC(=O)Nc1ccc2c(c1)OC[C@@H](C)N(Cc1cccc(F)c1)C[C@H](C)[C@H](OC)CN(C)C2=O	DENV2 CPE rescue 35 (no result: CaV13 ICDI inh)
Cn1ncc(Cl)c1C(=O)N1CCN(S(=O)(=O)c2ccc(F)cc2)CC1	DENV2 CPE rescue inconclusive (no result: PGC1a acetyl inh)
COc1cccc(S(=O)(=O)N2CCCCN3[C@H](CO)[C@H](c4ccc(C#CC(C)C)cc4)[C@H]3C2)c1	none (no result: CaV13 ICDI inh)
COc1ccccc1-c1noc2c1C(=O)N(Cc1cn(Cc3ccccc3)nn1)CC2	DENV2 CPE rescue 56
Nc1cccn2c(-c3ccc(Cl)c(Cl)c3)cnc12	rRNA inh HTS -26.1 (no result: PGC1a acetyl inh)
COc1cccc(Cn2cccc(NC(=O)Nc3cccc(C#N)c3)c2=O)c1	none (no result: PGC1a acetyl inh)
N#C[C@@H]1[C@@H](c2ccccc2C2=CCCC2)[C@H](CO)N1C(=O)Cc1ccncc1	DENV2 CPE rescue 29.0 (no result: CaV13 ICDI inh)
CC(C)NC(=O)Nc1ccc2c(c1)C(=O)N([C@H](C)CO)C[C@@H](C)[C@H](CN(C)S(C)(=O)=O)OCCCC[C@@H](C)O2	none (no result: CaV13 ICDI inh)
Cc1ccc2nc(-c3ccc(SCC(=O)Nc4nc(C)cs4)nc3)[nH]c2c1	none (no result: rRNA inh HTS, DENV2 CPE rescue, ERAP1 inh, PGC1a acetyl inh)
CNC[C@H]1Oc2ccc(NC(=O)Cc3cn(C)c4ccccc34)cc2CC(=O)N([C@H](C)CO)C[C@@H]1C	none (no result: CaV13 ICDI inh)
CCOC(=O)C1=CCN(S(=O)(=O)c2ccc(C)cc2)C1c1ccccc1F (stereo not drawn)	none
C[C@H]1CN([C@@H](C)CO)C(=O)c2cccc(NS(=O)(=O)c3cn(C)cn3)c2O[C@@H]1CN(C)S(=O)(=O)c1cccs1	none (no result: CaV13 ICDI inh)
CCOc1ccc2oc(C(=O)NCC3CCCO3)c(C)c2c1 (stereo not drawn)	DENV2 CPE rescue 64.2
Nc1[nH]c(C(=O)c2ccccc2)c(-c2ccc(Cl)cc2)c1C(=O)c1c[nH]c2ccc(F)cc12	none (no result: rRNA inh HTS, PGC1a acetyl inh)
c1ccc(Oc2ccccc2-c2cc(NCCc3cccnc3)n3nccc3n2)cc1	GSIS activator 53.4 (no result: PGC1a acetyl inh)
CCCCCn1c(CCNC(=O)c2cccs2)nc2ccccc21	rRNA inh HTS -30
COc1cccc(C(=O)Nc2ccc3c(c2)OC[C@H](C)N(CC2CC2)C[C@@H](C)[C@H](OC)CN(C)C3=O)c1	none (no result: CaV13 ICDI inh)
C[C@H](CO)N1C[C@H](C)[C@@H](CN(C)Cc2ccc3c(c2)OCO3)Oc2ccc(NC(=O)CCCCCC(=O)Nc3ccccc3N)cc2C1=O	DENV2 CPE rescue 28 (no result: CaV13 ICDI inh)
CCCCCCCNC(=O)c1ccc(N2CCC3(CC2)OCCO3)c([N+](=O)[O-])c1	rRNA inh HTS -26 (no result: PGC1a acetyl inh)
Cn1nc(C(F)(F)F)c2cc(C(=O)Nc3ccc(F)cc3)sc21	none (no result: PGC1a acetyl inh)
CCC(=O)N1CC[C@@H]2[C@H]1c1cc(-c3cccc(C#N)c3)ccc1N[C@@H]2CO	none (no result: ERAP1 inh, CaV13 ICDI inh)
CNC(=O)c1c(NC(=O)c2ccc(S(=O)(=O)N(C)c3ccccc3)cc2)sc2c1CCN(C(C)C)C2	DENV2 CPE rescue 96.1 (no result: PGC1a acetyl inh)
CCOC(=O)Cc1csc(/N=C/c2c(O)n(-c3ccc(C)c(C)c3)c(=O)c3ccccc23)n1	GSIS activator 42 (no result: rRNA inh HTS, DENV2 CPE rescue, ERAP1 inh, PGC1a acetyl inh)
CC(C)C(=O)Nc1ccc2c(c1)C(=O)N(C)[C@@H]1CC[C@H](CC(=O)N[C@@H](C)c3ccccc3)O[C@H]1CO2	none (no result: ERAP1 inh, CaV13 ICDI inh)
O=C(Nc1ccc(NC(=O)c2cccs2)cc1)c1ccc2c(c1)OCO2	GSIS activator 47
Nc1n[nH]c(C2CC2)c1N=Nc1ccc(Cl)cc1	none
COc1ccc(S(=O)(=O)NCc2ccco2)c2ccccc12	rRNA inh HTS -26.0
C[C@H](CO)N1C[C@H](C)[C@H](CN(C)C(=O)Nc2ccc3c(c2)OCO3)Oc2ccc(NS(=O)(=O)c3ccccc3)cc2C1=O	none (no result: CaV13 ICDI inh)
CC(=O)c1sc(NC(=O)c2oc3ccc(F)cc3c2C)nc1C	DENV2 CPE rescue 21.4
CC(C)NC(=O)Nc1ccc2c(c1)CC(=O)N(C)C[C@H](C)[C@@H](CN(C)C)O2	none (no result: DENV2 CPE rescue, ERAP1 inh, PGC1a acetyl inh, CaV13 ICDI inh)
CC1CC2=C(C(=O)O1)C(c1ccc(Cl)cc1)Nc1ccccc1N2 (stereo not drawn)	DENV2 CPE rescue 88 (no result: PGC1a acetyl inh)
CC(CNC(=O)CN1C(=O)CCSc2ccccc21)c1ccccc1 (stereo not drawn)	none
CCOc1cc(/C=C2\CN(C)C/C(=C\c3ccc(O)c(OCC)c3)C2=O)ccc1O	PGC1a acetyl inh 53
Cc1cc(C)n2nc(C(=O)N3CCN(c4ccc([N+](=O)[O-])cc4)CC3)nc2n1	ERAP1 inh 40.9 (no result: rRNA inh HTS, GSIS activator)
CCOC(=O)[C@H]1[C@H]2COc3ccc(Cl)cc3[C@H]2N2C(=O)CNC(=O)[C@@]12C	none (no result: GSIS activator)
O=C(Nc1cc([N+](=O)[O-])ccc1O)c1ccc2c(c1)C(=O)N(Cc1ccco1)C2=O	DENV2 CPE rescue 25.5 (no result: PGC1a acetyl inh)
CCOC(=O)CCc1c(C)c2c(C)nn(-c3ccccc3)c2[nH]c1=O	DENV2 CPE rescue 37.4
CCOC(=O)C1(C)C=C(Nc2ccc(O)cc2)C(=O)N1c1ccc(O)cc1 (stereo not drawn)	none

Assay outcomes (PubChem)
